Laboratory results as given in the supplement of paper PMC7411054.
Counter-ions that a name gives are not always drawn.

Tests used:
Conditions in all cases: treatment time: 24 h
A549-ACTB-RAB5A [1] = assay: phenotypically active (imaging signature differs from DMSO and reproducible) at any of 0.3-9 uM (binary (1 = active, 0 = inactive)); higher = active
How it was run: (§1)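 Phenotypic activity depended on meeting both a deviation and a reproducibility criterion. The fifteen gene-edited A549, HepG2 and WPMY1 reporter lines were treated at 0.3, 1, 3 or 9 µM for 24 h, four wells each, then imaged live with features normalised to solvent control wells. Deviation required ≥3 of 4 wells past the 95th percentile of control Euclidean distances, and reproducibility a median replicate Pearson correlation above the 95th percentile of non-replicates.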

A549-CANX-COX4 = assay: as above
How it was run: as §1

A549-GM130-SQSTM1 [2] = assay: as above
How it was run: as §1

A549-TP53BP1-CLTA [3] = assay: as above
How it was run: as §1

A549-TUBA1B-RELA = assay: as above
How it was run: as §1

HepG2-ACTB-RAB5A = assay: as above
How it was run: as §1

HepG2-CANX-COX4 = assay: as above
How it was run: as §1

HepG2-GM130-SQSTM1 [4] = assay: as above
How it was run: as §1

HepG2-TP53BP1-CLTA = assay: as above
How it was run: as §1

HepG2-TUBA1B-RELA [5] = assay: as above
How it was run: as §1

WPMY1-ACTB-RAB5A = assay: as above
How it was run: as §1

WPMY1-CANX-COX4 = assay: as above
How it was run: as §1

WPMY1-GM130-SQSTM1 = assay: as above
How it was run: as §1

WPMY1-TP53BP1-CLTA = assay: as above
How it was run: as §1

WPMY1-TUBA1B-RELA = assay: as above
How it was run: as §1

A549-ACTB-RAB5A [6] = assay: lowest phenotypically active concentration; higher = less potent
How it was run: as §1

A549-GM130-SQSTM1 [7] = assay: as above
How it was run: as §1

A549-TP53BP1-CLTA [8] = assay: as above
How it was run: as §1

HepG2-GM130-SQSTM1 [9] = assay: as above
How it was run: as §1

HepG2-TUBA1B-RELA [10] = assay: as above
How it was run: as §1

Row | SMILES | phenotypically active (A549-ACTB-RAB5A [1]) | phenotypically active (A549-CANX-COX4) | phenotypically active (A549-GM130-SQSTM1 [2]) | phenotypically active (A549-TP53BP1-CLTA [3]) | phenotypically active (A549-TUBA1B-RELA) | phenotypically active (HepG2-ACTB-RAB5A) | phenotypically active (HepG2-CANX-COX4) | phenotypically active (HepG2-GM130-SQSTM1 [4]) | phenotypically active (HepG2-TP53BP1-CLTA) | phenotypically active (HepG2-TUBA1B-RELA [5]) | phenotypically active (WPMY1-ACTB-RAB5A) | phenotypically active (WPMY1-CANX-COX4) | phenotypically active (WPMY1-GM130-SQSTM1) | phenotypically active (WPMY1-TP53BP1-CLTA) | phenotypically active (WPMY1-TUBA1B-RELA) | lowest phenotypically active concentration (A549-ACTB-RAB5A [6]) [µM] | lowest phenotypically active concentration (A549-GM130-SQSTM1 [7]) [µM] | lowest phenotypically active concentration (A549-TP53BP1-CLTA [8]) [µM] | lowest phenotypically active concentration (HepG2-GM130-SQSTM1 [9]) [µM] | lowest phenotypically active concentration (HepG2-TUBA1B-RELA [10]) [µM]
1 | C=C[C@H]1C[N@@]2CC[C@H]1C[C@H]2[C@H](O)c1ccnc2ccccc12 [(-)-Cinchonidine] | 0 (inactive) | 0 (inactive) | 0 (inactive) | 0 (inactive) | 0 (inactive) | 0 (inactive) | 0 (inactive) | 0 (inactive) | 0 (inactive) | 0 (inactive) | 0 (inactive) | 0 (inactive) | 0 (inactive) | 0 (inactive) | 0 (inactive) |  |  |  |  | 
2 | COc1ccc(C(=O)Cc2c(CCN(C)C)cc3c(c2OC)OCO3)c(C(=O)O)c1OC [Narcétine] | 0 (inactive) | 0 (inactive) | 0 (inactive) | 0 (inactive) | 0 (inactive) | 0 (inactive) | 0 (inactive) | 0 (inactive) | 0 (inactive) | 0 (inactive) | 0 (inactive) | 0 (inactive) | 0 (inactive) | 0 (inactive) | 0 (inactive) |  |  |  |  | 
3 | COC1=CC(=O)O[C@@H](/C=C/c2ccccc2)C1 [Kawain] | 0 (inactive) | 0 (inactive) | 0 (inactive) | 0 (inactive) | 0 (inactive) | 0 (inactive) | 0 (inactive) | 0 (inactive) | 0 (inactive) | 0 (inactive) | 0 (inactive) | 0 (inactive) | 0 (inactive) | 0 (inactive) | 0 (inactive) |  |  |  |  | 
4 | C=CCC1(C(C)C#CCC)C(=O)NC(=O)N(C)C1=O (stereo unspecified) [methohexital] | 0 (inactive) | 0 (inactive) | 0 (inactive) | 0 (inactive) | 0 (inactive) | 0 (inactive) | 0 (inactive) | 0 (inactive) | 0 (inactive) | 0 (inactive) | 0 (inactive) | 0 (inactive) | 0 (inactive) | 0 (inactive) | 0 (inactive) |  |  |  |  | 
5 | CC[C@H]1C[N@@]2CC[C@H]1C[C@H]2[C@@H](O)c1ccnc2ccc(O)cc12 [Hydrocupreine] | 0 (inactive) | 0 (inactive) | 0 (inactive) | 0 (inactive) | 0 (inactive) | 0 (inactive) | 0 (inactive) | 0 (inactive) | 0 (inactive) | 0 (inactive) | 0 (inactive) | 0 (inactive) | 0 (inactive) | 0 (inactive) | 0 (inactive) |  |  |  |  | 
6 | N#CC(C#N)=Cc1ccc(O)c(O)c1 | 0 (inactive) | 0 (inactive) | 0 (inactive) | 0 (inactive) | 0 (inactive) | 0 (inactive) | 0 (inactive) | 0 (inactive) | 0 (inactive) | 0 (inactive) | 0 (inactive) | 0 (inactive) | 0 (inactive) | 0 (inactive) | 0 (inactive) |  |  |  |  | 
7 | CCN(CC)C(C)C(=O)c1ccccc1 (stereo unspecified) [amfepramone] | 0 (inactive) | 0 (inactive) | 0 (inactive) | 0 (inactive) | 0 (inactive) | 0 (inactive) | 0 (inactive) | 0 (inactive) | 0 (inactive) | 0 (inactive) | 0 (inactive) | 0 (inactive) | 0 (inactive) | 0 (inactive) | 0 (inactive) |  |  |  |  | 
8 | CCC1(CC)C(=O)NC(=O)N(C)C1=O [metharbital] | 0 (inactive) | 0 (inactive) | 0 (inactive) | 0 (inactive) | 0 (inactive) | 0 (inactive) | 0 (inactive) | 0 (inactive) | 0 (inactive) | 0 (inactive) | 0 (inactive) | 0 (inactive) | 0 (inactive) | 0 (inactive) | 0 (inactive) |  |  |  |  | 
9 | CCCCCOc1ccc(C(=O)c2cccc3ccccc23)c2ccccc12 | 0 (inactive) | 0 (inactive) | 0 (inactive) | 0 (inactive) | 0 (inactive) | 0 (inactive) | 0 (inactive) | 0 (inactive) | 0 (inactive) | 0 (inactive) | 0 (inactive) | 0 (inactive) | 0 (inactive) | 0 (inactive) | 0 (inactive) |  |  |  |  | 
10 | C[C@@H](N)[C@@H](O)c1ccccc1 [phenylpropanolamine] | 0 (inactive) | 0 (inactive) | 0 (inactive) | 0 (inactive) | 0 (inactive) | 0 (inactive) | 0 (inactive) | 0 (inactive) | 0 (inactive) | 0 (inactive) | 0 (inactive) | 0 (inactive) | 0 (inactive) | 0 (inactive) | 0 (inactive) |  |  |  |  | 
11 | CC(C)NCC(O)c1ccc(N)c(C#N)c1 (stereo unspecified) [Cimaterol] | 0 (inactive) | 0 (inactive) | 0 (inactive) | 0 (inactive) | 0 (inactive) | 0 (inactive) | 0 (inactive) | 0 (inactive) | 0 (inactive) | 0 (inactive) | 0 (inactive) | 0 (inactive) | 0 (inactive) | 0 (inactive) | 0 (inactive) |  |  |  |  | 
12 | CCCCCCCCCC(=O)O[C@H]1CC[C@H]2[C@@H]3CCC4=CC(=O)CC[C@@H]4[C@H]3CC[C@]12C [nandrolone-decanoate] | 0 (inactive) | 0 (inactive) | 0 (inactive) | 0 (inactive) | 0 (inactive) | 0 (inactive) | 0 (inactive) | 0 (inactive) | 0 (inactive) | 0 (inactive) | 0 (inactive) | 0 (inactive) | 0 (inactive) | 0 (inactive) | 0 (inactive) |  |  |  |  | 
13 | CCOc1cc(C=O)ccc1O [Ethylvanilline] | 0 (inactive) | 0 (inactive) | 0 (inactive) | 0 (inactive) | 0 (inactive) | 0 (inactive) | 0 (inactive) | 0 (inactive) | 0 (inactive) | 0 (inactive) | 0 (inactive) | 0 (inactive) | 0 (inactive) | 0 (inactive) | 0 (inactive) |  |  |  |  | 
14 | CC[N+](CC)(CCCNC1=CC(=O)C(NCCC[N+](CC)(CC)Cc2ccccc2)=CC1=O)Cc1ccccc1 [Benzoquinonium dibromide] | 0 (inactive) | 0 (inactive) | 0 (inactive) | 0 (inactive) | 0 (inactive) | 0 (inactive) | 0 (inactive) | 0 (inactive) | 0 (inactive) | 0 (inactive) | 0 (inactive) | 0 (inactive) | 0 (inactive) | 0 (inactive) | 0 (inactive) |  |  |  |  | 
15 | CCN1C[C@]2(COC)CC[C@H](O)[C@]34[C@@H]5C[C@H]6[C@H](OC)[C@@H]5[C@](O)(C[C@@H]6OC)[C@](O)([C@H]13)[C@@H](OC)[C@H]24 [Delsoline] | 0 (inactive) | 0 (inactive) | 0 (inactive) | 0 (inactive) | 0 (inactive) | 0 (inactive) | 0 (inactive) | 0 (inactive) | 0 (inactive) | 0 (inactive) | 0 (inactive) | 0 (inactive) | 0 (inactive) | 0 (inactive) | 0 (inactive) |  |  |  |  | 
16 | CC(C)[C@@]1(NC(=O)[C@@H]2C[C@@H]3c4cccc5[nH]cc(c45)C[C@H]3N(C)C2)O[C@@]2(O)[C@@H]3CCCN3C(=O)[C@H](Cc3ccccc3)N2C1=O [Dihydroergocristine mesylate] | 1 (active) | 1 (active) | 1 (active) | 1 (active) | 1 (active) | 1 (active) | 1 (active) | 1 (active) | 1 (active) | 1 (active) | 1 (active) | 1 (active) | 1 (active) | 1 (active) | 1 (active) | 9 | 9 | 9 | 3 | 3
17 | CC[C@H]1C2C[C@H]3[C@@H]4N(C)c5ccccc5[C@]45C[C@H](C2[C@H]5O)N3[C@@H]1O (stereo partly specified) [Ajmaline] | 0 (inactive) | 0 (inactive) | 0 (inactive) | 0 (inactive) | 0 (inactive) | 0 (inactive) | 0 (inactive) | 0 (inactive) | 0 (inactive) | 0 (inactive) | 0 (inactive) | 0 (inactive) | 0 (inactive) | 0 (inactive) | 0 (inactive) |  |  |  |  | 
18 | CN1C[C@H](C(=O)N[C@]2(C)O[C@@]3(O)[C@@H]4CCCN4C(=O)[C@H](Cc4ccccc4)N3C2=O)C=C2c3cccc4[nH]cc(c34)C[C@H]21 [ergotamine] | 1 (active) | 1 (active) | 1 (active) | 1 (active) | 1 (active) | 1 (active) | 1 (active) | 1 (active) | 1 (active) | 1 (active) | 1 (active) | 1 (active) | 1 (active) | 1 (active) | 1 (active) | 9 | 3 | 3 | 3 | 9
19 | CC1=C2[C@H]3OC(=O)[C@@H](C)[C@@H]3CC[C@@]2(C)C=CC1=O [alpha-Santonin] | 0 (inactive) | 0 (inactive) | 0 (inactive) | 0 (inactive) | 0 (inactive) | 0 (inactive) | 0 (inactive) | 0 (inactive) | 0 (inactive) | 0 (inactive) | 0 (inactive) | 0 (inactive) | 0 (inactive) | 0 (inactive) | 0 (inactive) |  |  |  |  | 
20 | CC1=C(O)C(=O)[C@@H]2O[C@@H]2C1=O [(-)-Terreic acid] | 0 (inactive) | 0 (inactive) | 0 (inactive) | 0 (inactive) | 0 (inactive) | 0 (inactive) | 0 (inactive) | 0 (inactive) | 0 (inactive) | 0 (inactive) | 0 (inactive) | 0 (inactive) | 0 (inactive) | 0 (inactive) | 0 (inactive) |  |  |  |  | 
21 | C[C@]12C/C(=C\O)C(=O)C[C@@H]1CC[C@@H]1[C@@H]2CC[C@@]2(C)[C@H]1CC[C@]2(C)O [oxymetholone] | 1 (active) | 0 (inactive) | 0 (inactive) | 0 (inactive) | 0 (inactive) | 0 (inactive) | 0 (inactive) | 0 (inactive) | 0 (inactive) | 0 (inactive) | 0 (inactive) | 0 (inactive) | 0 (inactive) | 0 (inactive) | 0 (inactive) | 9 |  |  |  | 
22 | CC(C)CC(N(C)C)C1(c2ccc(Cl)cc2)CCC1 (stereo unspecified) [sibutramine] | 0 (inactive) | 0 (inactive) | 0 (inactive) | 0 (inactive) | 0 (inactive) | 0 (inactive) | 0 (inactive) | 0 (inactive) | 0 (inactive) | 0 (inactive) | 0 (inactive) | 0 (inactive) | 0 (inactive) | 0 (inactive) | 0 (inactive) |  |  |  |  | 
23 | O=C(O)CC[N+](=O)[O-] [3-Nitropropionic acid] | 0 (inactive) | 0 (inactive) | 0 (inactive) | 0 (inactive) | 0 (inactive) | 0 (inactive) | 0 (inactive) | 0 (inactive) | 0 (inactive) | 0 (inactive) | 0 (inactive) | 0 (inactive) | 0 (inactive) | 0 (inactive) | 0 (inactive) |  |  |  |  | 
